Laboratory results: publication PMC10726135, “HNF4α isoforms regulate the circadian balance between carbohydrate and lipid metabolism in the liver”
Whole data set: some 18,000 sequences, median “log2 normalized intensity” near 0.39, cut for the highest 2% near 6.6. Only a selection was taken, and the highest values are over-represented in it overall.

molecular target: T1, HNF4alpha2 (COS-7 nuclear extract) (Homo sapiens, UniProt P41235 1-474); assay: protein-binding microarray; COS-7 nuclear extract on double-stranded Agilent 4x180k PBM; binding buffer, salt, pH and temperature not given in the material; high values mean tight binding; settings: chain copies: 2; label: 3' end of strand 1 on the slide; dsDNA, one strand shown
T1 sequence: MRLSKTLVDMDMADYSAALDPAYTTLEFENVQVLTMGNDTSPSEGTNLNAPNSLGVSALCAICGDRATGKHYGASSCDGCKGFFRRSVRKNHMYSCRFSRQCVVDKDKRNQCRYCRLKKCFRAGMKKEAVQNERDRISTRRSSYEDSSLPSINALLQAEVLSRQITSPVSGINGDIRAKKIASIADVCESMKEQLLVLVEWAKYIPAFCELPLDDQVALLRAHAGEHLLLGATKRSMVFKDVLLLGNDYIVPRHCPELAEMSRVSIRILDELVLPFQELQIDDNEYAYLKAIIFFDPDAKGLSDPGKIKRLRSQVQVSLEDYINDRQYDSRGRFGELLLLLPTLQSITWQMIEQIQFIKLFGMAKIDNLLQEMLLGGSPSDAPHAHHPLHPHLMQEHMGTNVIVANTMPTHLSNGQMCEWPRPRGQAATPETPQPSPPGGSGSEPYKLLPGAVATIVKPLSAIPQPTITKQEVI
Procedure, shortened: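 Nuclear extracts of COS-7 cells transiently transfected with a human HNF4α isoform were applied to a custom Agilent SurePrint G3 4x180k array bearing ~44,000 double-stranded ~60-nt test sequences, each in quadruplicate. The bound protein was imaged on an Agilent G2565CA scanner at 2-µm resolution. Binding signal is the normalized, background-corrected gProcessedSignal from Agilent software.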

Sequence	binding signal [log2 normalized intensity]
CTGACAAGTATCTCGGTCAAACCTTTGACCGCCTAGGGAGATTAGAGTATCGGTCGA	5.77
ATCTTCCTCCCCCCTTGGCTACATGTTTGTGCCTAGGGAGATTAGAGTATCGGTCGA	3.7
TTGAACACCACAAGTTTGAACTGCACAGGCGCCTAGGGAGATTAGAGTATCGGTCGA	-0.333
TAGCTTTAGCCGGACTTTGTCCTTTGATTTGCCTAGGGAGATTAGAGTATCGGTCGA	6.43
CTTGGGGGAGGAGGGCAACCTTTGAACTGGGCCTAGGGAGATTAGAGTATCGGTCGA	5.3
CATTCTACCCCTGTGGTTGACCTTTAGTCTGCCTAGGGAGATTAGAGTATCGGTCGA	7.73
ATATCCCTGAGAGGCCAGTTTGACCTTTGCGCCTAGGGAGATTAGAGTATCGGTCGA	8.38
CCTTTGGTCTAAACCTACTTAGATCAAGATGCCTAGGGAGATTAGAGTATCGGTCGA	-0.394
AAAGGTCATATCCAAAATATTTGCAGTGAGGCCTAGGGAGATTAGAGTATCGGTCGA	1.79
TTAGCTTCCTCCCTTGGAATGTGACCTTAGGCCTAGGGAGATTAGAGTATCGGTCGA	4.12
TGTAACTGTAACTATATTGACCACCTCCTCGCCTAGGGAGATTAGAGTATCGGTCGA	1.76
AATGGTGGGATAGGAGACATGAAGGACATAGCCTAGGGAGATTAGAGTATCGGTCGA	-0.721
AAGAGTCAAAGGGCAAAGGAATAAAATAGCGCCTAGGGAGATTAGAGTATCGGTCGA	-0.272
AGGCAGTCTGTTGACCTTTGGCCAAGGGCAGCCTAGGGAGATTAGAGTATCGGTCGA	7.73
AGGGAATTTCTAGGTTTGATCTTTGCCCTAGCCTAGGGAGATTAGAGTATCGGTCGA	6.85
GCTCAGCTGGTTGCCCCTTTGACCCTCGGGGCCTAGGGAGATTAGAGTATCGGTCGA	6.11
TTCAAATTCTTTGCCATGACCTTTGAAGCCGCCTAGGGAGATTAGAGTATCGGTCGA	6.75
ACCCTGAATGTGTGCTGGCCTGGTTCCTTCGCCTAGGGAGATTAGAGTATCGGTCGA	0.887
CTCTCGTCACCTCCACCCACCCGTGCATCAGCCTAGGGAGATTAGAGTATCGGTCGA	4.68
CTAATGGAGAGGATGGGGACAAAGGTCAAGGCCTAGGGAGATTAGAGTATCGGTCGA	7.24
CTATCTGCCTGCAGGAGAGAGCAAAGTCCAGCCTAGGGAGATTAGAGTATCGGTCGA	7.16
TGGATCATGTGTCTGAGCAAGTTTCCTCCTGCCTAGGGAGATTAGAGTATCGGTCGA	-0.544

Sequence	binding signal [log2 normalized intensity]
GATGGGCCAGGCAGGACAGTTTTGTGTGTTGCCTAGGGAGATTAGAGTATCGGTCGA	1.11
TTTCCCTGGTCGACCTCCCCGTCACCCTCCGCCTAGGGAGATTAGAGTATCGGTCGA	4.15
TTGAGCTGGATGACCTTTGTCCTGGCACAAGCCTAGGGAGATTAGAGTATCGGTCGA	7.13
GGTGTGAGAGGGCAAAGGTCACAGCATTAGGCCTAGGGAGATTAGAGTATCGGTCGA	6.76
TTGGCTCTTATGTCCCTCCTGACCTTTGGAGCCTAGGGAGATTAGAGTATCGGTCGA	8.6
CAGTGGGGGGGGGGGGGGGGGTGTGTCTGTGCCTAGGGAGATTAGAGTATCGGTCGA	1.34
GTCTGACCAACCTGTCCAAAGGTCATCTGTGCCTAGGGAGATTAGAGTATCGGTCGA	7.04
CTTTGGTATGGACTGATATTCAAACAGGTCGCCTAGGGAGATTAGAGTATCGGTCGA	1.31
AAGAGATAAAAGAGAAGATAATGGATTGGGGCCTAGGGAGATTAGAGTATCGGTCGA	-0.492
CACTGCACCTGCCTGAACAAGTCCAGTGACGCCTAGGGAGATTAGAGTATCGGTCGA	-0.89
CCACTCTCATGGTCAATATTTTCTTTGTGCGCCTAGGGAGATTAGAGTATCGGTCGA	1.63
AGCAATGTTTCTTGTCCAGGGACTTTGAACGCCTAGGGAGATTAGAGTATCGGTCGA	5.74
AGTCTAACTTTGGACTTTTATGTTAAGATCGCCTAGGGAGATTAGAGTATCGGTCGA	2.25
GCCAAGCTCTGGGCTAGTCCCTGAGTATTAGCCTAGGGAGATTAGAGTATCGGTCGA	-0.902
AGGAATTCTGATCTTTGACCTCTCCAGGGTGCCTAGGGAGATTAGAGTATCGGTCGA	5.99
GTCCCAGTAGATAACTTCAAGGAGCTCGGCGCCTAGGGAGATTAGAGTATCGGTCGA	-0.627
TGTGAAGAGTGTGGACTTTCACCTCCACCAGCCTAGGGAGATTAGAGTATCGGTCGA	6.06
CTTTGTATAAGCCGTGCAAAGTTCATCCCTGCCTAGGGAGATTAGAGTATCGGTCGA	3.24
GCAGTGGGACAAAGGTCACAGGAAAGGGACGCCTAGGGAGATTAGAGTATCGGTCGA	4.13
AACTAGCAACTTGGACCTTGATAGGAGTTAGCCTAGGGAGATTAGAGTATCGGTCGA	2.88
GAGGCCAGTTTGACCTTTGCATTCTTACCCGCCTAGGGAGATTAGAGTATCGGTCGA	5.97
